Screens from PubChem.
Shown are actives, neighbours in structure and some others; about 10% of the full set was active somewhere.
SARS PLpro yeast: inhibitors of SARS-CoV papain-like protease in yeast. S. cerevisiae expressing SARS-CoV PLpro, growth rescue. 330,000 tested, 0.19% active. AID 485353. Potency, µM (titrated, usually from 32.9 µM), without a hit: top-dose activity, positive = growth rescue, hits mostly activators; note: 0% is about no effect; nearly all actives have a fitted effect of over 55% in size
Pf growth 48h: P. falciparum growth inhibition at 48 hours (one generation); 310,000 tested, 5.9% active; Potency, µM (doses to about 28.7 µM), without a hit: at the top dose activity change, negative = inhibition, hits mostly inhibitors; P. falciparum luciferase growth in erythrocytes, 48 h; active = well fitted inhibition curve with a large enough effect; inconclusive = small, poorly fitted or top-dose-only effect, or another doubt; inactive = no such curve, though single readings can be large or run the other way; note: % is set by controls: 0 for no effect and ±100 for the full control effect
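Luminescence readout; reporter = integrated firefly luciferase in P. falciparum. RBC culture at 2% hematocrit, 0.1% parasitemia final, 37 C/5% CO2; decreased signal taken as growth inhibition.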
Pf growth 96h: P. falciparum growth inhibition at 96 hours. P. falciparum luciferase reporter growth, 96 h. AID 504834. 320,000 tested, 6.9% active. Potency, µM (highest dose often 28.7 µM), inactives show at the top dose activity change, negative = inhibition, hits mostly inhibitors; active = well fitted inhibition curve with a large enough effect; inconclusive = small, poorly fitted or top-dose-only effect, or another doubt; inactive = no such curve, though single readings can be large or run the other way; note: % is set by controls: 0 for no effect and ±100 for the full control effect
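Compounds incubated with erythrocytes infected by luciferase-expressing P. falciparum (2% hematocrit, 0.05% parasitemia final) for 96 hours, 37 C in 5% CO2. Growth inhibition scored as decreased luciferase luminescence.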
NS1 function inh: inhibitors of influenza NS1 protein function | Potency, µM (doses to about 46.1 µM), for inactives: at the top dose activity, positive = more growth | 270,000 tested, 0.4% active | AID 2326; note: actives are rising curves; nearly all actives have a fitted effect of over 50% in size
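S. cerevisiae expressing influenza A NS1, grown in glucose, washed, then diluted 1:100 into pH 6.0 -URA galactose medium with 23 nl compound. Growth recovery read as OD600; NS1-free strain serves as control.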
An asterisk follows results filed as active; ? = inconclusive; nt = no result shown; [ ] = remark or other dose. Unless noted, calls come from the whole dose curve. Potency is the fitted concentration of half-maximal effect.

SMILES	SARS PLpro yeast	Pf growth 48h	Pf growth 96h	NS1 function inh
Cc1ccc(C(=O)NCc2ccncc2)cc1S(=O)(=O)N1CCCCC1	-5%	-11%	?	4%
COc1ccccc1N1CCN(Cc2cc(=O)c(OCC(=O)NC3CCCC3)co2)CC1	-5%	?	?	nt
CN1CCC(=O)N([C@H](CSc2ccc(Br)cc2)Cc2ccccc2)CC1	1%	9.3µM*	3.3µM*	-1%
Cc1ccc(-n2c(SCC(=O)Nc3ccc4c5c(cccc35)CC4)nc(O)cc2=O)cc1	?	2.9µM*	2.6µM*	?
CSCCC(=O)NC1CCCN(CCc2ccccc2)C1 (stereo unspecified)	1%	1%	?	12%
COc1ccc([C@H]2CC(=O)C=C(c3ccc(Cl)c(F)c3)C2)cc1	-5%	3%	19%	nt
CN(CC(=O)Nc1ccccc1C(F)(F)F)C(=O)c1ccc(-c2ccc(Cl)cc2)o1	-4%	2.9µM*	2.6µM*	nt
O=C(Cc1ccc2c(c1)CCCC2)Nc1ccccc1Br	4%	3.7µM*	2.6µM*	-2%
CC(=O)c1cc(C#N)c(N2CCCC2)nc1C	0%	-7%	42%[5.75 µM]	nt
Clc1ccc(OCCn2c(-c3ccco3)nc3ccccc32)cc1	-29%	nt	12µM*	-51%
CCOc1cc(N2CCOCC2)c(OCC)cc1NC(=O)c1ccc(C)cc1	2%	?	-25%	nt
CC(CC(=O)N(C)C1CCCCC1)S(=O)(=O)c1ccc2c(c1)NC(=O)CO2 (stereo unspecified)	-6%	13%	7.4µM*	-2%
O=C1COc2ccc(C(=O)COc3ccc([N+](=O)[O-])cc3)cc2N1	0%	0%	0%	4%
C/C(=N\Nc1cc(N2CCCCC2)nc(C)n1)c1ccc(Br)cc1	-5%	3.7µM*	-4%	-148%
CCC1SC(=Nc2cccc(C)c2)NC1=O (stereo unspecified)	1%	19%	10µM*	-2%
COc1ccc(C(=O)NC2CC2)cc1OC1CCN(Cc2ccc(F)cc2)CC1	-5%	-20%	?	5%
CCOP(=S)(OCC)N1CCOCCOCCN(P(=S)(OCC)OCC)CCOCCOCC1	-1%	6.6µM*	?	nt
CC(=O)N1c2ccc(S(=O)(=O)N3CCCC(C(=O)N4CCCCC4)C3)cc2CC1C (stereo unspecified)	4%	?	10µM*	-17%
FC(F)(F)c1cc(-c2ccc(Cl)cc2)nc(NCc2cccnc2)n1	-8%	3.7µM*	nt	-19%
CCOC(=O)c1cnc2ccc(C(=O)OC)cc2c1NCCN1CCOCC1	3%	9%	?	-8%
CC(C)OCCCNC(=O)c1ccc(NS(C)(=O)=O)cc1	5%	-5%	10µM*	-18%
O=S(=O)(c1ccc(N2CCCC2c2nc3ccccc3s2)nc1)N1CCOCC1 (stereo unspecified)	-4%	10µM*	12µM*	-2%
CN(CC(=O)Nc1ccccc1Br)C(=O)CN1CCN(Cc2cccc(Cl)c2)CC1	4%	nt	nt	nt
CCc1ccc(/C=C2/Sc3ccccc3N(CC(=O)NCC3CCCO3)C2=O)cc1 (stereo unspecified)	-10%	-27%	?	-2%
O=C(Nc1ccccc1C(F)(F)F)c1cc(S(=O)(=O)N2CCOCC2)ccc1F	18%	10%	0.93µM*	-3%
SMILES	SARS PLpro yeast	Pf growth 48h	Pf growth 96h	NS1 function inh
CC1CC(C)CN(CCCNC(=O)C2CCN(c3ncnc4c3sc3cccc(F)c34)CC2)C1 (stereo unspecified)	-3%	?	?	3%
Cc1ccccc1COC(=O)CCC1=NS(=O)(=O)c2ccccc2N1	nt	-8%	12µM*	17%
COC(=O)/C(=C/c1ccccc1)NC(=O)c1ccco1	8%	-2%	-3%	5%
Cc1[nH]c2ccc(Br)cc2c(=S)c1C/C=C/Cl	-1%	?	8.3µM*	-1%
COc1ccccc1N1CCN(C(c2ccc(Cl)cc2)c2nnnn2C(C)(C)C)CC1 (stereo unspecified)	-1%	6.6µM*	?	?
O=C1c2ccccc2C(O)(c2ccccc2)N1CCc1ccccc1 (stereo unspecified)	-8%	?	?	3%
COCCn1c(CN2CCN(C(c3ccccc3)c3ccccc3)CC2)nc2c1c(=O)n(C)c(=O)n2C	2%	2.6µM*	28%	0%
Cc1c(NC(=O)c2ccccc2)c(=O)n(-c2ccccc2)n1C	9%	25%	10µM*	3%
CCN(Cc1ccc(C#CCCO)cc1)CC1CCCN(CCc2cccc(OC)c2)C1 (stereo unspecified)	-8%	?	2.1µM*	-12%
O=C(CC(c1ccccc1)c1cc(Cl)ccc1O)NCCCN1CCOCC1 (stereo unspecified)	0%	?	-13%	2%
O=C(Nc1ccc(Br)cc1)c1cccc(-n2cnnn2)c1	nt	-94%	?	12%
CC(C)(C)C(=O)Nc1cc(NC(=O)C(C)(C)C)cc(C(=O)NNC(=O)c2ccncc2)c1	19%	26%	-1%	-11%
COc1cc(NC(=O)c2cccc3c2C(=O)N(C2CCCCC2)C3)cc(OC)c1OC	-8%	12µM*	?	-36%
COCCCNC(=O)c1cc(-c2cccnc2)nc2ccc(S(=O)(=O)N3CCCCCC3)cc12	2%	21%	-25%	11%
Cc1ccc(N(CC(=O)NC2CCCCC2)C(=O)CCCC(=O)Nc2ccccn2)cc1	1%	-21%	-2%	-4%
CC(C)=Cc1oc2ccc([N+](=O)[O-])cc2c1N1CC(C)OC(C)C1 (stereo unspecified)	-3%	19%	6%	nt
COc1ccc(Oc2coc3cc(OC(=O)c4cccs4)ccc3c2=O)cc1	1%	54%	4.1µM*	-7%
COc1ccccc1NC(=O)CNC(=O)c1ccc(Br)o1	1%	25%	0.029µM*	-13%
CCCCCC(=O)Nc1cc(S(=O)(=O)N2CCOCC2)ccc1Oc1ccc(OCC)cc1	0%	?	?	nt
COc1ccc(CC(=O)NCC(=O)Nc2ccccc2Br)cc1	-10%	26%	43%	-8%
CC(C)(C)C(=O)Nc1nc2c(c(=O)[nH]1)CCCC2	-1%	9.3µM*	28%	nt
FC(F)(F)c1cc(CCN2C(=S)NC[C@@H]2Cc2ccccc2)cc(C(F)(F)F)c1	0%	?	?	13%
Cn1c(=O)c2c(nc(SCC(=O)OCc3ccccc3)n2C)n(C)c1=O	1%	14%	nt	-8%
Cc1cc(OCC(=O)N2CCN(c3ccccn3)CC2)c(C)cc1Br	3%	15%	?	-17%
Cc1cccc(Nc2ncnc3ccc(Br)cc23)c1	-4%	?	0%	-48%
CCC(C(=O)NCCC(C)C)n1ccc2cc(S(=O)(=O)N3CCCCC3)ccc21 (stereo unspecified)	0%	12µM*	36%	17%
COc1cc2c(cc1OC)-c1cc(Nc3ccccc3)nc(=O)n1CC2	0%	?	?	-7%
CN(Cc1ccc(F)cc1)C(=O)c1cccc(S(=O)(=O)N2CCN(c3ccccc3)CC2)c1	0%	9.3µM*	?	nt
